In PubChem BioAssay (NCATS):
Results filed as inconclusive are left out. Active and inactive are the calls of the source. Unless noted, calls follow the shape of the dose curve; as a rule, active = well fitted curve in the direction sought with a large enough effect; inconclusive = small, poorly fitted or top-dose-only effect, or another doubt; inactive = no such curve, though single readings can be large; an effect the other way counts as inactive or inconclusive.

Experiments:
[1] = biological target: Estrogen receptor (Homo sapiens) (UniProt P03372); assay: qHTS assay for small molecule agonists of estrogen receptor alpha signaling (AID 588514; calls by dose curve;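 also: 0% = vehicle only and 100% = reference agonist; nearly all actives have a fitted effect of over 70% in size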)
Sequence of Estrogen receptor (Homo sapiens) (P03372 whole entry, looked up): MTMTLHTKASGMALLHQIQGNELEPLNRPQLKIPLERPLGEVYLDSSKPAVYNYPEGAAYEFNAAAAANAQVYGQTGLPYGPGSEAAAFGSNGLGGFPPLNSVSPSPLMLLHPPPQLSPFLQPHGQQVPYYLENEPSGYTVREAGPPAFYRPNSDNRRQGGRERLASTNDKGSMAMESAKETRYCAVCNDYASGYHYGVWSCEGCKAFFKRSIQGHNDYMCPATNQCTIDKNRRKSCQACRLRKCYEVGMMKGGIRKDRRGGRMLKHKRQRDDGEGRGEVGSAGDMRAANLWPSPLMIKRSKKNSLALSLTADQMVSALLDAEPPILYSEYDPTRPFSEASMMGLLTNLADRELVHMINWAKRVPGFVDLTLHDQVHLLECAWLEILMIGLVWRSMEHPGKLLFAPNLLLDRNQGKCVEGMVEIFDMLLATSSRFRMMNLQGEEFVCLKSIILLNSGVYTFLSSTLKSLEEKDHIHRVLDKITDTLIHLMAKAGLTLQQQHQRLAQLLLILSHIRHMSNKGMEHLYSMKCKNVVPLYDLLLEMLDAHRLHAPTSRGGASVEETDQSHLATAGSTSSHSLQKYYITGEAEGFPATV
Summary of the method: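 Cells were plated at 5000/well, incubated 4 hrs at 37 C, dosed with compound titration series, incubated 18 hrs at 37 C, loaded with CCF4 dye for 2 hrs at RT, then fluorescence was read.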

[2] = biological target: Vitamin D3 receptor (Homo sapiens) (UniProt P11473); assay: qHTS assay for small molecule antagonists of vitamin D receptor signaling (AID 588541; calls by dose curve;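 also: receptor activated by calcitriol during compound treatment; series mostly up to about 77 µM; % is scaled to controls: 0 for no effect and ±100 for the full control effect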)
Sequence of Vitamin D3 receptor (Homo sapiens) (P11473 whole entry, looked up): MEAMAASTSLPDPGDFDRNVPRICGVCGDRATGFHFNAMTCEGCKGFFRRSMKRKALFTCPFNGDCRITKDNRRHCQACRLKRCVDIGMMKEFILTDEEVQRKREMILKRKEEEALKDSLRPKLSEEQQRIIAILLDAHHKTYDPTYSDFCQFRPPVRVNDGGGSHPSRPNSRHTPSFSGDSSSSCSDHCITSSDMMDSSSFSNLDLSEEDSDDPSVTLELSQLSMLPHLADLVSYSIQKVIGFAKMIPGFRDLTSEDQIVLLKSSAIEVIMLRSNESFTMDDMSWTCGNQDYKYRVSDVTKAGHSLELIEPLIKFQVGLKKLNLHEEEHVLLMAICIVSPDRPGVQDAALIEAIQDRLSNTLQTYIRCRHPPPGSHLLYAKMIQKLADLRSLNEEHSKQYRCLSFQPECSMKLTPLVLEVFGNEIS
Summary of the method: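 VDR-UAS-bla HEK293T cells in 2% charcoal-stripped FBS were stimulated with 1-alpha,25-dihydroxyvitamin D3 (3 nM final) plus compound for 16 h at 37 C. The beta-lactamase CCF4 readout was normalized to 50 nM agonist and DMSO, and Hill fits gave IC50.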

[3] = biological target: Vitamin D3 receptor (Homo sapiens) (UniProt P11473); assay: qHTS assay for small molecule agonists of vitamin D receptor signaling (AID 588543; calls by dose curve;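 also: 0% = DMSO basal and 100% = reference agonist control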)
Summary of the method: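 Agonist-mode beta-lactamase reporter: HEK293T VDR-UAS-bla cells in charcoal-stripped 2% FBS, compound series 16 h 37 C, CCF4 2 h RT. EC50 from Hill fit, scaled against DMSO and 50 nM calcitriol control.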

[4] = qHTS assay for small molecule agonists of retinoid X receptor alpha signaling (AID 588544; calls by dose curve;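 as to activation: 0% = DMSO basal wells and 100% = reference agonist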); conditions: HEK293T RXRa-UAS-bla, beta-lactamase reporter, 18 h; 530 nm emission
[5] = biological target: Retinoic acid receptor RXR-alpha (Homo sapiens) (UniProt P19793); assay: as above
Sequence of Retinoic acid receptor RXR-alpha (Homo sapiens) (P19793 whole entry, looked up): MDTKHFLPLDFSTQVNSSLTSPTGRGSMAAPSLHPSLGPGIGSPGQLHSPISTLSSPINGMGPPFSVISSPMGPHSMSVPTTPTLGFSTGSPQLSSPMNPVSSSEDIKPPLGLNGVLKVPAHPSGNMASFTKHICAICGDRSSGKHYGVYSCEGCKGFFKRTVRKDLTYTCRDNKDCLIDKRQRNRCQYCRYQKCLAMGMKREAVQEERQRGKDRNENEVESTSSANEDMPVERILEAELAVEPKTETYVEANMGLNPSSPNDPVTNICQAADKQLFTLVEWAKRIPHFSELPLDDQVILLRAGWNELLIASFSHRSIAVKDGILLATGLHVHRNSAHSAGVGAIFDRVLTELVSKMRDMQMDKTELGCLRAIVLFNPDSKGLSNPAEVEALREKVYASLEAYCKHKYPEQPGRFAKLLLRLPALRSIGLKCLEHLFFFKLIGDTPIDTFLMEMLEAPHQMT

[6] = biological target: Thyroid hormone receptor beta (Homo sapiens) (UniProt P10828); assay: qHTS assay for small molecule agonists of thyroid hormone receptor beta signaling (AID 588545; calls by dose curve;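 also: 0% = DMSO only and 100% = 10 nM T3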)
Sequence of Thyroid hormone receptor beta (Homo sapiens) (P10828 whole entry, looked up): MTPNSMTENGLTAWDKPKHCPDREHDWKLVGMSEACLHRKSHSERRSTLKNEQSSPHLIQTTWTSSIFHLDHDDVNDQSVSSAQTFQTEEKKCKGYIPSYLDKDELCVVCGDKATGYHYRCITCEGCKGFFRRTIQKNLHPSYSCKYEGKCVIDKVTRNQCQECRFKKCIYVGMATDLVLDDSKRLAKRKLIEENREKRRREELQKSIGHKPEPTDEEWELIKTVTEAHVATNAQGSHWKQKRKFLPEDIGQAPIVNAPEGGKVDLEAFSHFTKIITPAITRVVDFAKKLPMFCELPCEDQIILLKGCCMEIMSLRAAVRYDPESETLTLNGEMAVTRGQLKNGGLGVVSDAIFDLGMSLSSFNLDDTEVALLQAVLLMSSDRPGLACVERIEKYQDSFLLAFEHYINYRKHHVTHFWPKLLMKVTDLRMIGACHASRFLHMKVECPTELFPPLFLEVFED
Summary of the method: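 Efficacy and EC50 values derive from Hill fits of qHTS titration data, normalized to 10 nM T3 and DMSO-only wells. HEK 293 reporter cells were stimulated for 18 hrs at 37 C, with beta-lactamase activity measured by CCF4 fluorescence.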

[7] = qHTS assay for small molecule antagonists of retinoid X receptor alpha signaling (AID 588546; active = well fitted inhibition curve with a large enough effect in the signal ratio, with a control signal flat, not every such curve was filed as active; the % refers to the signal ratio;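 also: cells stimulated with 9-cis-retinoic acid as agonist; % is scaled to controls: 0 for no effect and ±100 for the full control effect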); conditions: HEK293T RXRa-UAS-bla, beta-lactamase ratio, antagonist mode; measured here: W530 green channel, cytotoxicity proxy
Summary of the method: (§1)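 Beta-lactamase reporter inhibition, read as CCF4 fluorescence ratio (ex 405, em 460/530 nm) after 2 h at RT. HEK293T UAS-bla cells, 2500/well, were stimulated with 9-cis-RA at 500 or 100 nM final alongside test compound for 18 h at 37 C.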

[8] = biological target: Retinoic acid receptor RXR-alpha (Homo sapiens) (UniProt P19793); assay: as above; conditions: HEK293T RXRa-UAS-bla, beta-lactamase ratio, antagonist mode
Summary of the method: as §1

[9] = qHTS assay for small molecule activators of the p53 signaling pathway (AID 651743; active = well fitted activation curve with a large enough effect in the signal ratio, not every such curve was filed as active; the % refers to the signal ratio; also: series mostly up to about 92 µM; % of control where 0% means no effect); conditions: HCT-116 p53RE-bla, beta-lactamase FRET ratio, 16 h; activation: stronger effect = higher value
Summary of the method: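 p53RE-bla HCT-116 cells carrying a beta-lactamase reporter under p53 response elements were exposed to compounds for 16 hours at 37 C. Reporter activity read as fluorescence after 2 hours at room temperature with LiveBLAzer B/G FRET substrate.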

[10] = qHTS assay for environmental chemicals that activate the Aryl hydrocarbon Receptor (AhR) signaling pathway (AID 651777); conditions: 1A2-DRE human hepatoma cells, luciferase, 24 h; activation: stronger effect = higher value; also: % of control where 0% means no effect; nearly all actives have a fitted effect of over 15% in size
Summary of the method: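 Reporter gene assay: hepatoma cells with DRE/CYP1A2-luciferase, 24 hr compound incubation at 37 C, 5% CO2, luminescence after One-Glo (30 min, RT).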

[11] = biological target: Peroxisome proliferator-activated receptor alpha (Homo sapiens) (UniProt Q07869); assay: qHTS assay for small molecule agonists of the peroxisome proliferator-activated receptor alpha (PPARalpha) signaling pathway (AID 651778); conditions: PathHunter PPARalpha complementation, chemiluminescence, 6 h; max response: stronger effect = higher value; also: % of control where 0% means no effect
Sequence of Peroxisome proliferator-activated receptor alpha (Homo sapiens) (Q07869 whole entry, looked up, the tested form may be a part): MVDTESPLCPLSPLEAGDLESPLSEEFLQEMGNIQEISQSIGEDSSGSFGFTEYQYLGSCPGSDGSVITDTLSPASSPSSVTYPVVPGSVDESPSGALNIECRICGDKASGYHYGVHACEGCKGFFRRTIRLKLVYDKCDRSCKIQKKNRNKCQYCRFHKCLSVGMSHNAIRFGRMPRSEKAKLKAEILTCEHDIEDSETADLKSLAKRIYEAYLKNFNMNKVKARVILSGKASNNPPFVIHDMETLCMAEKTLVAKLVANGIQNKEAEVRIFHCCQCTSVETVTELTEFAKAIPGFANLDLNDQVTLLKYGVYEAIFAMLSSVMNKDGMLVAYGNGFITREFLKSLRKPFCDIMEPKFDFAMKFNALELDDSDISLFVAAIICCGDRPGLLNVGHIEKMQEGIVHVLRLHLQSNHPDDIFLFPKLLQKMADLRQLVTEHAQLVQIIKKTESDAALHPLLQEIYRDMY
Summary of the method: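 Enzyme-fragment complementation assay in which ligand-bound PPARalpha translocates and forms an active enzyme that generates chemiluminescence. Cells were plated overnight, exposed to compound for 6 hr at 37 C, and then given detection reagent for 60 min at room temperature.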

[12] = qHTS assay for small molecule agonists of the antioxidant response element (ARE) signaling pathway measured by Nrf2-dependant transcriptional activity - cell viability counter screen (AID 720653; active = well fitted curve in the direction sought with a large enough effect in the repeat runs; an effect the other way counts as inactive or inconclusive; also: % is scaled to controls: 0 for no effect and ±100 for the full control effect); conditions: ARE-bla HepG2 viability, CellTiter-Glo ATP luminescence, 16 h; max response: stronger effect = lower value
Summary of the method: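 ARE-bla HepG2 cells treated with compounds for 16 h at 37C; this counter screen measures viability as intracellular ATP by CellTiter-Glo luminescence after 30 min at room temperature.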

[13] = qHTS assay for cell viability of HEK293 cells (AID 743288); conditions: ATP luminescence (CellTiter-Glo), 18 h; max response: stronger effect = lower value; also: % is scaled to controls: 0 for no effect and ±100 for the full control effect; nearly all actives have a fitted effect of over 50% in size
Summary of the method: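 Total intracellular ATP, measured with a luciferase-coupled reagent, indicates the number of viable HEK293 cells. Exposure to test chemicals lasts 18 h at 37 C in 1,536-well format at 2,000 cells/well.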

[14] = NCATS anti-infectives library activity on HEK293 viability as a counter-qHTS vs the C. elegans viability qHTS (AID 1745854);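 also: HEK293 cells exposed to compounds for 24 hr before the viability read; % is scaled to controls: 0 for no effect and ±100 for the full control effect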
Summary of the method: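 Compounds were acoustically plated (several concentrations, 1:5, final up to 41.7 uM), then 1500 HEK293 cells added per well and incubated 24 hr at 37C, 5% CO2. CellTiter-Glo was added and luminescence read after 10 min.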

[15] = NCATS anti-infectives library activity on the primary C. elegans qHTS viability assay (AID 1745855; calls by dose curve; also: potency is read from the fitted curve at half-maximal effect)
Summary of the method: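 Viability read-out is GFP fluorescence of PE254-GFP-FLuc C. elegans, measured by laser cytometry (488 nm) at day 0, 3 and 7. Ten L1 worms per well were incubated 7 days at 21 °C with compounds and bacterial capsules in S medium.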

[16] = biological target: Nuclear receptor subfamily 1 group I member 2 (Rattus norvegicus) (UniProt Q9R1A7); assay: qHTS assay for small molecule activators of the rat pregnane X receptor (rPXR) signaling pathway (AID 651751; call rule not given here; also: 0% is about no effect); conditions: rPXR reporter cells, luciferase (One-Glo), 24 h
Sequence of Nuclear receptor subfamily 1 group I member 2 (Rattus norvegicus) (Q9R1A7 whole entry, looked up): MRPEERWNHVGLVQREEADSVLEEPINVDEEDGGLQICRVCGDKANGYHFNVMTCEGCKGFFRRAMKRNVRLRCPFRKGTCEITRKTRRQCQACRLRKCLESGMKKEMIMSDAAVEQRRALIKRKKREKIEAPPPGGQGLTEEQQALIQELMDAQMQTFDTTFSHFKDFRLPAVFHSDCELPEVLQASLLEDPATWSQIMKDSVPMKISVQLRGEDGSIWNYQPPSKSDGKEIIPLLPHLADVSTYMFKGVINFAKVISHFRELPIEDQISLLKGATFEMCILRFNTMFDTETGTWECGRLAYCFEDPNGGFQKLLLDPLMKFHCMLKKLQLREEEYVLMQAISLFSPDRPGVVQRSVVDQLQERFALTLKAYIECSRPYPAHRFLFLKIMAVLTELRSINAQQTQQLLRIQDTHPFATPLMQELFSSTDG

[17] = qHTS assay for small molecule activators of the human pregnane X receptor (PXR) signaling pathway (AID 720659; call rule not given here; also: 0% is about no effect)
[18] = Viability counterscreen for antagonist of constitutive androstane receptor (CAR) against the NCATS DSHEA and TCM libraries (AID 1794837);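 also: compound exposure lasted 24 h before viability reading; 0% is about no effect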
Summary of the method: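 Viability was measured by CellTiter-Fluor fluorescence (405/540 nm, 1 hr) in HepG2-CYP2B6-hCAR cells. Cells were co-treated 24 hr with 48 uM CITCO (final), antagonist mode, and test substances.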

[19] = Viability counterscreen for agonist of constitutive androstane receptor (CAR) against the NCATS DSHEA and TCM libraries (AID 1794838); also: 0% is about no effect
Summary of the method: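 Cell viability, from CellTiter-Fluor fluorescence (405/540 nm), was scored after a 24 h, 37C exposure of HepG2 cells carrying CYP2B6 reporter and hCAR to test substances in presence of 0.75 uM PK11195.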

[20] = biological target: Nuclear receptor subfamily 1 group I member 3 (Homo sapiens) (UniProt Q14994); assay: Primary qHTS for agonist of constitutive androstane receptor (CAR) against the NCATS DSHEA and TCM libraries (AID 1794839);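 also: HepG2 cells expressing human CAR with a CYP2B6 reporter plus PK11195 antagonist; 0% is about no effect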
Sequence of Nuclear receptor subfamily 1 group I member 3 (Homo sapiens) (Q14994 whole entry, looked up): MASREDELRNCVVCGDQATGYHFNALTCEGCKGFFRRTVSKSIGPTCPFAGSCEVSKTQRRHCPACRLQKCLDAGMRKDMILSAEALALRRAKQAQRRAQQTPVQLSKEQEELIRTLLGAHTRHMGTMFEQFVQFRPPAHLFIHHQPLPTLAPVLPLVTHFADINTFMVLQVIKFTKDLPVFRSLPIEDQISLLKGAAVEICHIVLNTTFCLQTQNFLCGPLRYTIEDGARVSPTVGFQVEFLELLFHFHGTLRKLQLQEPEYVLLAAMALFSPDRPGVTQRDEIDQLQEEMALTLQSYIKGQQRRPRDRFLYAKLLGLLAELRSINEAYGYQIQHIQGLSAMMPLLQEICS
Summary of the method: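 Agonist mode in presence of hCAR antagonist PK11195 (0.75 µM final): test substances, 24 h, 37 °C, on HepG2-CYP2B6-hCAR cells. Same-well readouts: fluorescence viability, then ONE-Glo luminescence; CITCO as reference agonist.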

[21] = HepG2 viability counterscreen (readout 1: protease activity) against the NCATS DSHEA and TCM libraries (AID 1794841);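 also: cells exposed to compounds for about 24 h before the protease read; 0% is about no effect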
Summary of the method: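 Readout 1: cellular protease activity, GF-AFC substrate (25 uM final, 30 min, fluorescence 380/510 nm). Readout 2: ATP content by CellTiter-Glo luminescence after 30 min at RT. Both follow ~24 h exposure of HepG2 cells (1,000/well) to substances.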

[22] = biological target: Cytochrome P450 3A4 (Homo sapiens) (UniProt P08684); assay: qHTS for inhibitors of CYP3A4 against the NCATS DSHEA and TCM libraries (AID 1919971); also: potency is read from the fitted curve at half-maximal effect
Sequence of Cytochrome P450 3A4 (Homo sapiens) (P08684 whole entry, looked up, canonical isoform): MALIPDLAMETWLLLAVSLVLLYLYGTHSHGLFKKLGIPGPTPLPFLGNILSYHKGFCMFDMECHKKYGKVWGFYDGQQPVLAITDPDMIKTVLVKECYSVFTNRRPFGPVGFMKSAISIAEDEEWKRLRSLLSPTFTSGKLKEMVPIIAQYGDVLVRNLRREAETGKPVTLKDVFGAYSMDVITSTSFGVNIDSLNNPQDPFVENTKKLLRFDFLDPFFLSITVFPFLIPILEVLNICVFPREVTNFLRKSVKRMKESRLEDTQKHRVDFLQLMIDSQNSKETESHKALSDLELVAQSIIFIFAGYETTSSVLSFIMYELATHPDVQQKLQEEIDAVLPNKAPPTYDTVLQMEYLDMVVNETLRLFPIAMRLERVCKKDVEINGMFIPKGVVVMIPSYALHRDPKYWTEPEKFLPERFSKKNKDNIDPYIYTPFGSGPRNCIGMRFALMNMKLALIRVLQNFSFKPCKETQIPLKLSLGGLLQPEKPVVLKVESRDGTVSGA
Summary of the method: (§2)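 Read-out is luminescence after P450-Glo detection (30 min, RT). Before that: 15 min compound–enzyme preincubation, then 30-45 min reaction with 1x NADPH regeneration solution, substrate concentration isoform-specific.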

[23] = biological target: Cytochrome P450 2D6 (Homo sapiens) (UniProt P10635); assay: qHTS for inhibitors of CYP2D6 against the NCATS DSHEA and TCM libraries (AID 1919972); also: potency is read from the fitted curve at half-maximal effect
Summary of the method: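 Luminescent P450-Glo read-out of CYP2D6 turnover of a luciferin substrate after NADPH-driven reaction of 30-45 min at room temperature. Compounds were first preincubated 15 min with enzyme at titrated concentrations; quinidine was the intraplate control.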

[24] = biological target: Cytochrome P450 2C19 (Homo sapiens) (UniProt P33261); assay: qHTS for inhibitors of CYP2C19 against the NCATS DSHEA and TCM libraries (AID 1919974);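 also: luminescence from luciferin released by CYP2C19 oxidation of a pro-luciferin substrate; potency is read from the fitted curve at half-maximal effect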
Sequence of Cytochrome P450 2C19 (Homo sapiens) (P33261 whole entry, looked up): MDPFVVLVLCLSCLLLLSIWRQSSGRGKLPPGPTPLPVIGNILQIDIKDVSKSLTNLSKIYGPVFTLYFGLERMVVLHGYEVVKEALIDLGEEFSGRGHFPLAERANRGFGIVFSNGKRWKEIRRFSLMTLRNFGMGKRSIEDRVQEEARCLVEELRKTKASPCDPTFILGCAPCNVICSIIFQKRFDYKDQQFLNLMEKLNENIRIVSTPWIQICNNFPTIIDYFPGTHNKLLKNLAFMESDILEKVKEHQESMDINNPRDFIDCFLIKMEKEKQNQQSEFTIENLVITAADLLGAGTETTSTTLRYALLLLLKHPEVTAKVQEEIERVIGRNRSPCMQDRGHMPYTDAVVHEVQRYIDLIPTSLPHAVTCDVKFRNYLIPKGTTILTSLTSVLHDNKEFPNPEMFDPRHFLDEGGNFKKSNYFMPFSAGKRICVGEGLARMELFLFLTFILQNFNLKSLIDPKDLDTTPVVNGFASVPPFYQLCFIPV
Summary of the method: as §2

[25] = qHTS Counterscreen for compound interference against the NCATS DSHEA and TCM libraries (AID 1919978); conditions: firefly luciferase detection reagent interference, luminescence;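 also: compounds preincubated with 1 µM D-luciferin or buffer before detection reagent; % of control where 0% means no effect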
Summary of the method: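 With 1 uM D-luciferin or phosphate buffer only, compounds at final 19.5 nM–39.8 uM were incubated for 15 min at room temperature. Luciferase detection reagent was then added, and luminescence was measured after a further 30 min at room temperature.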

[26] = Dual reporter qHTS for agonist of Pregnane X Receptor (hPXR) against the NCATS DSHEA and TCM libraries: Fluorescence readout (AID 1920058); also: 0% is about no effect
Summary of the method: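 HepG2 hPXR-Luc, 2000 cells/well, 5 h attach; cpds ~24 h, 37 °C/5% CO2; CellTiter-Fluor 1 h; fluor. Ex/Em 405/540 nm = viability.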

[27] = biological target: Nuclear receptor subfamily 1 group I member 2 (Homo sapiens) (UniProt O75469); assay: Dual reporter qHTS for agonist of Pregnane X Receptor (hPXR) against the NCATS DSHEA and TCM libraries: Luminescence readout (AID 1920059); also: 0% is about no effect
Sequence of Nuclear receptor subfamily 1 group I member 2 (Homo sapiens) (O75469 whole entry, looked up): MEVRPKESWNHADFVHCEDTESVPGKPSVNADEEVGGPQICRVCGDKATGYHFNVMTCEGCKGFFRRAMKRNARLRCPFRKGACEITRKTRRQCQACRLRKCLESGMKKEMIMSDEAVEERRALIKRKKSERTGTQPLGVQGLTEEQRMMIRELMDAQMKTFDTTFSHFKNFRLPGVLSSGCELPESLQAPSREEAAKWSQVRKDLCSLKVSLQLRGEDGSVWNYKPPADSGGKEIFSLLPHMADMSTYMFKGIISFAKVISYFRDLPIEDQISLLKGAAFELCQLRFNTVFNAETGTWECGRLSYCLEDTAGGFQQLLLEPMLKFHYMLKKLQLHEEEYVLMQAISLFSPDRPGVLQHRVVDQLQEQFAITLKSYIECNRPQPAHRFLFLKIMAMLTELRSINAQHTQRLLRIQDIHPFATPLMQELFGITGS
Summary of the method: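 hPXR-Luc HepG2 cells, 2000/well in 5% charcoal-stripped FBS medium, attached 5 h, then exposed 24 h at 37C to compounds. Viability by CellTiter-Fluor, then luciferase luminescence with ONE-Glo.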

[28] = biological target: Nuclear receptor subfamily 1 group I member 2 (Homo sapiens) (UniProt O75469); assay: Dual reporter qHTS for antagonist of Pregnane X Receptor (hPXR) against the NCATS DSHEA and TCM libraries: Luminescence Readout (AID 1920060);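 also: HepG2 cells carrying hPXR luciferase reporter stimulated with rifampicin at 2 µM; 0% is about no effect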
Summary of the method: (§3)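 HepG2 hPXR-Luc, 2000 cells/well, charcoal-stripped FBS medium; 5 h attach; RIF 2 uM final; 24 h 37C/5% CO2; CellTiter-Fluor 1 h, fluor 405/540; ONE-Glo 30 min RT, lum.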

[29] = Dual reporter qHTS for antagonist of Pregnane X Receptor (hPXR) against the NCATS DSHEA and TCM libraries: Fluorescence Readout (AID 1920061); also: 0% is about no effect
Summary of the method: as §3

O=C(O[C@@H]1Cc2c(O)cc(O)cc2O[C@@H]1c1cc(O)c(O)c(O)c1)c1cc(O)c(O)c(O)c1
-0.202%: max response [4]
inactive: Potency [1] | outcome [2] | outcome [3] | outcome [5] | outcome [6] | max response [8] -1.14% | activation [9] -1.73% | activation [10] -3.33% | max response [11] -1.73% | max response [12] -12.8% | max response [13] -1.55% | Potency [14] | max response [16] -1.38% | outcome [17]
active: Potency [15] 0.163 µM
-13.5%: max response [7]

CC(C)[C@H](NC(=O)OCc1ccccc1)C(=O)N[C@@H](C)C(=O)N[C@@H](CC(=O)O)C(=O)CF
inactive: Potency [14] | Potency [15]

COc1cc(-c2oc3cc(O)cc(O)c3c(=O)c2O)ccc1O
active: Potency [22] 11.2 µM | Potency [23] 4.47 µM | Potency [24] 7.94 µM
inactive: Potency [14] | outcome [18] | outcome [19] | Potency [20] | outcome [21] | max response [25] -5.64% | outcome [26] | Potency [27] | outcome [28] | outcome [29]

O=C(O)c1cc(-c2ccc(/C=C3\SC(=S)N(Cc4ccccc4)C3=O)o2)ccc1Cl
inactive: Potency [14]

COc1ccc(-c2sc(NC(=O)C(C)(C)C)nc2C)cc1S(=O)(=O)Nc1ccc(O)cc1
inactive: Potency [14]
